Assay outcomes from PubChem BioAssay.
Cycloheximide cs = counter-screen hit for Shiga toxin inhibitors, cycloheximide | cell reporter, cycloheximide protein synthesis inhibition counterscreen | max response, % | actives 12% (n = 300,000); in the data active = max response mostly above about 13%, no sharp cut-off; inactive = mostly below about 14%; note: read at 38.3 µM for the half of the compounds with a filed dose; 0% is about no effect
Pf growth 48h = P. falciparum growth inhibition at 48 hours (one generation); P. falciparum luciferase growth in erythrocytes, 48 h; Potency, µM (series often up to 28.7 µM), for the others: top-dose activity change, negative = inhibition, usual class: inhibitors; actives 5.9% (n = 310,000); AID 504832; note: potency is the fitted concentration of half-maximal effect; % is set by controls: 0 for no effect and ±100 for the full control effect
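In quantitative HTS format, infected erythrocytes bearing luciferase-reporter parasites were treated for a single generation at 37 C. Luminescence after adding detection reagent served as the growth measure.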
Pf growth 96h = P. falciparum growth inhibition at 96 hour, primary screen for plastid delayed-death inhibitors; P. falciparum luciferase reporter growth, 96 h; Potency, µM (highest dose often 28.7 µM), for the others: at the top dose activity change, negative = inhibition, actives largely listed as inhibitors; actives 6.9% (n = 320,000); note: potency is the fitted concentration of half-maximal effect; % is set by controls: 0 for no effect and ±100 for the full control effect
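P. falciparum expressing integrated firefly luciferase, in erythrocytes at 2% hematocrit, 0.05% parasitemia, incubated with compounds 96 h at 37 C, 5% CO2. Growth inhibition read as loss of luminescence; two-generation exposure targets delayed-death apicoplast inhibitors.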
NS1 inh = blocks influenza NS1 protein function; Potency, µM (top dose mostly 46.1 µM), for the others: at the highest dose activity, positive = more growth; actives 0.4% (n = 270,000); AID 2326; calls by dose curve; note: potency is the fitted concentration of half-maximal effect; actives are rising curves; nearly all actives have a fitted effect of over 50% in size
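A cell-based growth assay was used: compounds that relieve NS1-induced slow growth of budding yeast raise OD600. Assay medium was yeast nitrogen base with ammonium sulphate and -URA supplement, pH 6.0, with 2% galactose.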
Shiga inhibitor = inhibitors of Shiga toxin in Vero cells. actives 9.2% (n = 290,000). Vero cells, Shiga toxin protein synthesis inhibition reporter. inhibition, % at 38.7 µM. AID 2315; in the data active = inhibition mostly above about 28%, no sharp cut-off; inactive = mostly below about 43%; note: 0% is about no effect
FBPA Giardia inh = blocks Giardia fructose-bisphosphate aldolase activity. purified Giardia FBPA. Potency, µM (doses to about 59.6 µM), inactives show at the highest dose activity, negative = inhibition, most hits filed as inhibitors. actives 0.71% (n = 290,000); note: potency is the fitted concentration of half-maximal effect; % is set by controls: 0 for no effect and ±100 for the full control effect; nearly all actives have a fitted effect of over 55% in size
Target sequence (A8B2U2 whole entry, looked up): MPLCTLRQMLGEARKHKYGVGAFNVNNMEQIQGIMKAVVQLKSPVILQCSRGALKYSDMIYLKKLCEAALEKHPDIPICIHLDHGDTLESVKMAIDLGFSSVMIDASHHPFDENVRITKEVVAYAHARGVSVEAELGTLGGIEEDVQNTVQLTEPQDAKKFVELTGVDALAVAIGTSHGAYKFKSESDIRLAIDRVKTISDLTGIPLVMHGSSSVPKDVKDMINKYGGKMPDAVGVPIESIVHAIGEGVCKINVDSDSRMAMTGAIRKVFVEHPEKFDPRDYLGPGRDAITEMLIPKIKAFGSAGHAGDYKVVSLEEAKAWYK
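40 nM FBPA preincubated 10 min at RT with compound (up to 57.5 uM final), then substrate plus GAPDH/TPI/NAD/arsenate coupling and diaphorase/resazurin added. Fluorescence read after 20 min at RT, 525/598 nm.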
* = called active by the depositor; ? = inconclusive; . = no result given. The list is not random: actives were taken first. Their share in the collection is about 21%. Unless noted, calls come from the whole dose curve; as a rule, active = well fitted curve in the direction sought with a large enough effect; inconclusive = small, poorly fitted or top-dose-only effect, or another doubt; inactive = no such curve, though single readings can be large; an effect the other way counts as inactive or inconclusive.

SMILES	Cycloheximide cs	Pf growth 48h	Pf growth 96h	NS1 inh	Shiga inhibitor	FBPA Giardia inh
O=C(OCc1ccccc1)c1cccnc1	.	?	15µM*	.	.	.
CC(C)CC(=O)NC(=S)Nc1ccc(S(=O)(=O)N2CCCC2)cc1	-3	-6%	?	14%	-17	-1%
COCCN(Cc1ccc(C)c(Br)c1)C(=O)Cn1cnc(S(=O)(=O)N2CCCC2)c1	3	7%	?	5%	-8	.
CCOC(=O)CC(NC(=O)c1ccco1)c1ccc(C)cc1 (stereo not drawn)	-1	3%	6.6µM*	-3%	12	2%
CN(C)c1ccc(N2C(=NC(=O)CCc3ccccc3)SC3CS(=O)(=O)CC32)cc1 (stereo not drawn)	19*	?	12µM*	5%	24	.
C=CCOc1ccc(/C=C2\SC(=Nc3cccnc3)NC2=O)cc1	10*	?	10µM*	4%	22	6%
CC(C)(C)NC(=O)CSc1nc(-c2ccc(F)cc2)cs1	32*	0%	458%	-3%	83*	8%
CC(=O)N1N=C(c2ccc(C)cc2)OC1c1ccc(C(C)C)cc1 (stereo not drawn)	38*	90%	342%	3%	164*	.
CN(C)S(=O)(=O)N1CCN(C(=O)c2ccc3c(c2)OCO3)CC1	-2	-2%	7%	18%	1	11%
O=C(c1ccccc1)c1ccc(OCC(=O)N2CCOCC2)cc1	17	27%	46%	.	46*	5%
O=C(Cc1ccccc1[N+](=O)[O-])N1CCN(c2ccccc2F)CC1	12*	42%	30%	-6%	14	7%
Cc1nn(-c2ccccc2)c(C)c1/C=N/O	14*	43%	-24%	10%	15	-3%
CCc1nccn1S(=O)(=O)c1cc(OC)ccc1OC	-1	0%	139%	8%	-4	-16%
COC(=O)C1Cc2c([nH]c3ccccc23)C(C(C)C)N1 (stereo not drawn)	-3	-17%	1.3µM*	0%	-6	-13%
CN1CCC(OC(=O)COc2ccccc2)CC1	-1	9%	12µM*	8%	-22	2%
CCN(c1ccccc1)S(=O)(=O)c1ccc(Cl)c(C(=O)N2CCCC2)c1	.	-11%	?	.	.	.
CN(C)CCn1c(=N)n(CC(O)c2ccc(Cl)c(Cl)c2)c2ccccc21 (stereo not drawn)	-5	0.74µM*	1%	-4%	-12	-1%
CCC(C)c1ccc(NC(=O)COC(=O)CCNC(=O)c2ccco2)cc1 (stereo not drawn)	.	26%	26%	.	.	.
Cc1cccc2c1NC(=O)/C2=C\C(=O)c1cccs1	15*	.	-25%	-45%	-7	-7%
CC(C)N(C(=O)CSc1nc(Cc2ccccc2)nc2ccccc12)C(C)C	-3	10µM*	-2%	9%	.	14%
CC(=O)c1cc(NC(=O)c2ccc(C)cc2)c(=O)oc1C	28	105%	112%	-2%	72*	0%
O=S(=O)(CCC(F)=C(F)F)c1nnnn1C1CCCCC1	.	.	.	.	.	2%
Cc1cccc(-n2ncc3c2CCCC3NC(=O)C2CCOCC2)c1C (stereo not drawn)	-2	-15%	-15%	0%	-18	.
CCOc1ccccc1-n1nnnc1SCC(=O)Nc1cc(C)on1	-3	?	3%	-9%	-12	3%
CCCC(=O)OC1(C(=O)CO)CCC2C3CCC4=CC(=O)CCC4(C)C3C(O)CC21C (stereo not drawn)	2	.	.	.	11	8%
SMILES	Cycloheximide cs	Pf growth 48h	Pf growth 96h	NS1 inh	Shiga inhibitor	FBPA Giardia inh
COc1ccc(C(=O)Nc2cc3c4c(c2)CC(=O)N4CCC3)cc1	.	-7%	-4%	.	.	.
N#CCOC(=O)[C@H](Cc1c[nH]c2ccccc12)NS(=O)(=O)c1ccc(Cl)cc1	-3	.	-13%	2%	7	-4%
CC1=Nc2ccccc2N=C(NC(=O)CN2CCN(c3ccc(F)cc3)CC2)C1c1ccccc1 (stereo not drawn)	-2	?	?	-12%	16	-4%
Cc1cc(C)c[n+](CC(=O)c2ccc(-c3ccccc3)cc2)c1	6	?	15µM*	17%	8	-5%
CCOC(=O)Cc1cnc(NC(=O)CSc2nc3ncnc(N)c3[nH]2)s1	0	7%	16%	.	-3	-7%
O=C(N/N=C/c1ccccc1C(F)(F)F)c1ccc2nc[nH]c2c1	49*	?	-22%	18%	29*	6%
